# Experimental data published in PubChem BioAssay AID1645856 (Buhrlage Lab, Dana-Farber Cancer Institute and Novartis …, 2021).
# The whole screen tested about 47,000 compounds, of which about 510 (1.1%) were called active. This excerpt belongs to a sample that is enriched for actives. A number with no mark means an inactive call. No stated cut-off is given here; in the data, active means inhibition above about 30%; inactive means the rest.
# Molecular target: Ubiquitin carboxyl-terminal hydrolase 10 (Homo sapiens) (UniProt Q14694)
# Sequence (Q14694 whole entry, looked up): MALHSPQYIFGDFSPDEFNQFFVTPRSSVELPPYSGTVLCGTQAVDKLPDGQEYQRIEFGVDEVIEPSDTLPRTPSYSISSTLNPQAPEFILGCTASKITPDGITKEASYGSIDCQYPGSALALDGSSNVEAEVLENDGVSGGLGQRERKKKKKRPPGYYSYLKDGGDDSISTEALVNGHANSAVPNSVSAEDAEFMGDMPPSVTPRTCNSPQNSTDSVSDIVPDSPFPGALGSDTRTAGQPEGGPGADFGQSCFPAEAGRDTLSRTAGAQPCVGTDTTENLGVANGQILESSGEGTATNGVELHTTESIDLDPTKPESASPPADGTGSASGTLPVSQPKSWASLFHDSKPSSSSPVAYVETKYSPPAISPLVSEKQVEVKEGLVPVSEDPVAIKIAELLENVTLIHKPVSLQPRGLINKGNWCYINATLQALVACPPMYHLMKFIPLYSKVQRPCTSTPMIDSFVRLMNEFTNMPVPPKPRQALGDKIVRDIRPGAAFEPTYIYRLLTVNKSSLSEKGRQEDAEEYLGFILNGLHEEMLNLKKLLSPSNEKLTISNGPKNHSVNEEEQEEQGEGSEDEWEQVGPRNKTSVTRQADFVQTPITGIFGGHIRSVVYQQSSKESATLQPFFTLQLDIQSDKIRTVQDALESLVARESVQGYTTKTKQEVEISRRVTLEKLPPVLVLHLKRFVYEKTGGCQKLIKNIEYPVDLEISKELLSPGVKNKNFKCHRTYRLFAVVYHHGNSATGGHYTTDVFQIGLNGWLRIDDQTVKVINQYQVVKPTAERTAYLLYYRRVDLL
# Assay: blocks human USP10 ubiquitin-rhodamine cleavage (AID 1645856)
# Conditions: purified USP10, Ub-rhodamine fluorescence, 60 min; at 20 µM; hits give high values
row,Compound,inhibition
1,COc1cccc(C2c3[nH]c4ccccc4c3C[C@@H]3C(=O)N(CC4CCCO4)CC(=O)N23)c1 (stereo not given in full),-6.67%
2,COc1cnc(CSc2ccccc2)cc1OCC(=O)Nc1ccc2c(c1)OCO2,0.813%
3,Cc1ccc(Nc2nc(NCC(=O)Nc3cc(C)ccc3C)nc(Nc3ccc(C)cc3)n2)cc1,37% (active)
4,COc1ccc(NC(=O)CC2C(=O)NCCN2C(=O)Nc2ccc(F)cc2)cc1 (stereo not given),-0.861%
5,CC(C)N1CCN(S(=O)(=O)c2cc(-c3nnc(C4CC4)o3)co2)CC1,-5.2%
6,Cc1cccc(C(=O)NCc2nnc3ccccn23)c1,5.59%
7,CC1=C(C(=O)OCCOc2ccccc2)C(c2ccccc2OC(C)C)NC(=O)N1 (stereo not given),5.16%
8,Cc1cc2nc(N3CCOCC3)n(CC(=O)Nc3ccccc3F)c(=O)c2n1C,-1.21%
9,COc1ccc(C(=O)Cn2nc(C)cc2C)cc1,-2.02%
10,O=C(NCC1CCCO1)c1[nH]c2ccccc2c1Sc1ccc(Cl)cc1 (stereo not given),0.402%
11,CCc1nnc(-c2cc(S(=O)(=O)Nc3ccccc3F)c[nH]2)o1,-2.11%
12,CCOc1c(C)cnc2c1c(=O)n(CC(=O)N1CCC(C)CC1)c(=O)n2C,-3.58%
13,Cc1ccc(CC(=O)N2CCCC(c3ccncn3)C2)s1 (stereo not given),-2.71%
14,CCOc1nccnc1N1CCC(N(C)S(=O)(=O)C2CC2)C1 (stereo not given),1.55%
15,COc1cc(Cl)c(C)cc1Nc1ncnc2sccc12,-4.4%
16,CN(C)c1nccnc1C1CN(C(=O)c2cc(C(C)(C)C)[nH]n2)CCO1 (stereo not given),4.78%
17,O=C(Nc1ccccc1Br)c1ncoc1-c1cccs1,2.95%
18,COc1ccc(C(=O)N(c2ccccn2)c2ccccn2)cc1OC,-0.245%
19,CC(C)Cn1cnc2nc(CSc3ccccc3NC(=O)Nc3ccccc3)cc(=O)n21,2.5%
20,O=C(NCC1CCCCC1)C1CCN(C2=NS(=O)(=O)c3ccccc32)CC1,-1.45%
21,Cc1ccc(NC(=O)COC(=O)C2CC(=O)N(c3cccc(C)c3C)C2)cc1 (stereo not given),-7.32%
22,CCc1noc(-c2ccnc(-n3ncc(C(=O)N4CCC(C)CC4)c3C)c2)n1,-0.304%

row,Compound,inhibition
1,COc1ccc(CNC2C3=C(CCCC3)C(=O)N2CCc2ccc(Cl)cc2)cc1 (stereo not given),-0.147%
2,COc1ccc(C2CC(=O)c3cnc(NCC4CCCO4)nc3C2)cc1 (stereo not given),-0.196%
3,CCN1C(=O)[C@H]2CN(CCOC)C[C@H]2C12CCN(C(=O)Nc1ccccc1)CC2,0.649%
4,Cc1cc(C)cc(NC(=O)c2cc(CN3CCOCC3)on2)c1,-1.83%
5,COC(=O)C1CCN(C(=O)CC[C@H]2CNC(=O)[C@@H]3[C@@H](CCN3Cc3ccc(C)cc3)N2C)CC1,1.61%
6,C=C1CCC2[C@](C)(CCC[C@]2(C)C(=O)OC)[C@H]1CCc1ccoc1C[N+](C)(C)Cc1ccccc1 (stereo not given in full),-1.66%
7,FC(F)(F)c1cccc(CN2CCCn3c(nc4ccccc43)C2)c1,-0.144%
8,O=S(=O)(Nc1cccc(O)c1)c1ccc2oc3ccc(S(=O)(=O)Nc4cccc(O)c4)cc3c2c1,54.6% (active)
9,Cc1nn(-c2cccc(Cl)c2)c2c1C(C(=O)c1ccc3c(c1)OCCO3)CC(=O)N2 (stereo not given),-1.54%
10,O=C(Nc1ccc(Cl)cc1F)c1cc(-c2ccccn2)n[nH]1,10.2%
11,Cn1ccnc1C(NC(=O)c1ccncc1)c1ccc(F)c(F)c1 (stereo not given),-4.27%
12,CCOc1ccc(-c2noc(-c3nn(-c4cccc(OC)c4)ccc3=O)n2)cc1,7.86%
13,O=C(NCc1ccco1)N1CCC2(CC1)Nc1ccccc1-n1cccc12,0.0863%
14,Cn1c(SCC(N)=O)nnc1-c1cc2ccccc2o1,-1.83%
15,COc1cccc(CNC(=O)c2ccc3c(=O)nc4c(-c5ccccc5)n[nH]n4c3c2)c1,17.4%
16,CC(=O)N1CCc2cc(C(O)CN3CCN(c4ccccc4)CC3)ccc21 (stereo not given),1.48%
17,C/C=C(\Cl)C1=CC(=O)[C@]23C[C@H]2[C@@]2(C)CO[C@@]1(O)[C@@]3(O)O2,-13.4%
18,Nc1ccc(C(=O)OCC(=O)NC2CCCc3ccccc32)cc1[N+](=O)[O-] (stereo not given),31.8% (active)
19,COc1cccc(NC(=O)c2nn(-c3ccc(F)cc3)c(OC)cc2=O)c1,0.262%
20,CC(C)CC(=O)Nc1ccc(-c2nc3ncccc3o2)cc1,1.25%
21,O=C(CCCn1c(=O)c2ccccc2n(Cc2ccccc2F)c1=O)NC1CCCC1,8.78%
22,O=S(=O)(Cc1ccccc1)N1CCC2(CCN(Cc3cccc(F)c3)C2)C1 (stereo not given),-2.23%

row,Compound,inhibition
1,O=C(NCCc1ccccc1)c1ccc2c(=O)nc3c(-c4ccccc4F)n[nH]n3c2c1,3.48%
2,Cc1ccc(S(=O)(=O)N2CCCC2C(=O)N2CCN(c3cccc(Cl)c3)CC2)cc1 (stereo not given),1.5%
3,Fc1ccccc1CSc1nnc(C2CCNCC2)o1,-2.32%
4,O=C(Nc1cccc(Cl)c1)N(Cc1ccccc1)CC1CC=CCC1 (stereo not given),16.3%
5,CN1CC(=O)N(C2CCCNC2)Cc2c(NC3CCc4ccccc43)ncnc21 (stereo not given),-1.83%
6,Cc1ccc(C(=O)Nc2nc3c(s2)CCC3C(=O)NCc2ccncc2)cc1 (stereo not given),-7.71%
7,COc1ccc(CCNC(=O)CCCn2c(=O)c3ccccc3n(CC(=O)OCc3ccccc3)c2=O)cc1OC,12.7%
8,Clc1cc2nc(N3CCN(c4ccccn4)CC3)c3nncn3c2cc1Cl,-8.09%
9,Cc1cc(F)ccc1NC(=O)c1cc(C2CC2)n2nccc2n1,-3.56%
10,O=C(NCC1CCCO1)c1ccccc1N1C(=O)[C@@H]2Cc3c([nH]c4ccccc34)C(c3cccc(Cl)c3)N2C1=O (stereo not given in full),-2.66%
11,Cc1ccc(C2c3[nH]c4ccccc4c3C[C@H]3C(=O)N(c4ccccc4C(=O)NC4CCCCC4)C(=O)N23)cc1 (stereo not given in full),-9.46%
12,O=C(Nc1nnc(-c2cccc([N+](=O)[O-])c2)o1)C1CCN(S(=O)(=O)c2ccc3c(c2)CCC3)CC1,46.7% (active)
13,Cc1cccc(-n2c3c(c(=O)[nH]c2=O)CN(Cc2ccco2)CN3)c1C,-1.97%
14,Cc1nc2cc(-c3noc(-c4cnccn4)n3)ccc2n(C2CCCC2)c1=O,-3.38%
15,Cn1c(=O)n(C2CCN(C(=O)Cc3ccccc3)C2)c2ncncc21 (stereo not given),0.307%
16,Cc1ccc(CNC(=O)CC(c2ccccc2)c2ccccc2)cc1,9.59%
17,CC(C)CN1C[C@@]23CN(C(=O)NCCc4ccc(F)cc4)C[C@@H](C[C@@H]2S1(=O)=O)O3,3.62%
18,Oc1cccc2nc3c(O)cccc3nc12,41.5% (active)
19,Cc1cc(O)c(=O)cc2c1C[C@H]1CC(C)(C)/C=C/C[C@@]3(C)Oc4cc(=O)c(O)cc(C)c4C[C@@H]3C[C@H](O)[C@]1(C)O2,39.9% (active)
20,O=C(c1ccccc1)c1ccc(NC2CCCc3ccccc32)c([N+](=O)[O-])c1 (stereo not given),-3.29%
21,CCc1nnc(CN2CCC(C3CCCCCN3C(=O)NC(C)C)CC2)o1 (stereo not given),-4.07%
22,COc1cccc(C(O)c2ncc(-c3ccc4ccccc4c3)[nH]2)c1 (stereo not given),-5.14%

row,Compound,inhibition
1,CC1(C)Cc2c(c(-c3ccco3)nc3sc4c(SCCCc5ccccc5)ncnc4c23)CO1,58.4% (active)
2,O=C1CC(c2ccc(OCc3ccccc3)cc2)c2sccc2N1 (stereo not given),2.63%
3,CC1(C(=O)NC2CCCCCC2)Cc2ccccc2C(=O)N1C1CCCCC1 (stereo not given),3.98%
4,COc1ccccc1CN1CCC2(CC1)NC(=O)C(CC(C)C)NC2=O (stereo not given),0.757%
5,COc1ccc2[nH]c3c(N4CCN(C5CCCCC5)CC4)ncnc3c2c1,2.49%
6,COc1ccc(NS(=O)(=O)c2cc(NC(=O)CC(=O)c3ccc([N+](=O)[O-])cc3)ccc2C)cc1,43.8% (active)
7,O=C(COC(=O)C(Cc1c[nH]c2ccccc12)NC(=O)c1ccccc1Cl)c1ccccc1F (stereo not given),6.57%
8,O=C(c1ccc(N2CCCCC2)nn1)N(Cc1ccccc1)c1ccccn1,-1.8%
9,O=C(COC(=O)C1CCN(S(=O)(=O)c2c(Cl)cccc2Cl)CC1)Nc1ccc2c(c1)CCC2,6.62%
10,Cc1ccc(S(=O)(=O)N2CCCC(c3nc(-c4ccc(=O)[nH]c4)no3)C2)cc1 (stereo not given),0.0273%
11,O=S(=O)(c1ccc(F)c(Cl)c1)N1CCC(N2CCOCC2)CC1,1.61%
12,CCn1c(=O)c(C(=O)N2CCN(c3cccc(C)c3)CC2)nc2cccnc21,-3.06%
13,O=C(c1ncccn1)N1CCCCC1c1ncc(Cc2cccc(F)c2)o1 (stereo not given),0.0694%
14,N#Cc1ccccc1Cn1c(=O)n(CCCC(=O)NCc2ccc(F)cc2)c(=O)c2ccccc21,34% (active)
15,COc1cccc(CCN2CCOc3nc4c(C)cccc4cc3C2)c1OC,1.85%
16,Cc1cc(-c2ccccc2C(=O)O)nc(C2CCCNC2)n1 (stereo not given),1.65%
17,COc1ccc(-c2cc(C(=O)NCCCN3CCCC3=O)c3ccccc3n2)cc1OC,-3.65%
18,COCCNC(=O)c1cccc(C2CCCN(C(=O)Nc3ccccc3)C2)c1 (stereo not given),6.54%
19,O=c1ccc(S(=O)(=O)N2CCOCC2)cn1Cc1ccccc1,-0.385%
